Laboratory results taken from publication PMC11006913.
Where a chain is given by its changes, count along the chain named.

Experiments:
Experiment in all cases: PBM; 200 nM protein, PBS
Details in all cases: dsDNA, one strand shown
HOXB4 [1] = target: HOXB4 (Homo sapiens, UniProt P17483 148-234)
VENTX [2] = target: T1, VENTX (Homo sapiens, UniProt O95231 78-163, R121Q)
T1 sequence: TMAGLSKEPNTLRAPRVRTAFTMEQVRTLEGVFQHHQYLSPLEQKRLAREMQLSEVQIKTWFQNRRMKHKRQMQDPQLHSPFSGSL

HOXB9 [3] = target: HOXB9 (Homo sapiens, UniProt P17482 171-250, T197M)
VENTX [4] = target: T2, VENTX (Homo sapiens, UniProt O95231 78-163)
T2 sequence: T1 sequence with Q44R

HOXA7 [5] = target: HOXA7 (Homo sapiens, UniProt P31268 116-202)
PAX4 [6] = target: T3, PAX4 (Homo sapiens, UniProt O43316 9-242, R200K)
T3 sequence: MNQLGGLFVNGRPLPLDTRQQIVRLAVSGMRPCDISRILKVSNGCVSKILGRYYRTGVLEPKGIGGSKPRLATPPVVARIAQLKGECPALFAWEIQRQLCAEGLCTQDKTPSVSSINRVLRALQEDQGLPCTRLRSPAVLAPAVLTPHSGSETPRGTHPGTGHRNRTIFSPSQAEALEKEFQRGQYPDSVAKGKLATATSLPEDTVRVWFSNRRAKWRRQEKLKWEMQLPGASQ

VENTX [7] = target: T4, VENTX (Homo sapiens, UniProt O95231 78-163, Y115F)
T4 sequence: T1 sequence with Y38F, Q44R

PAX4 [8] = target: T5, PAX4 (Homo sapiens, UniProt O43316 9-242)
T5 sequence: T3 sequence with K192R

HOXB9 [9] = target: HOXB9 (Homo sapiens, UniProt P17482 171-250)
HOXB4 [10] = target: HOXB4 (Homo sapiens, UniProt P17483 148-234, V174I)
PAX4 [11] = target: T6, PAX4 (Homo sapiens, UniProt O43316 9-242, R200Q)
T6 sequence: T3 sequence with K192Q

PAX4 [12] = target: T7, PAX4 (Homo sapiens, UniProt O43316 9-242, F177V)
T7 sequence: T3 sequence with F169V, K192R

PAX4 [13] = target: T8, PAX4 (Homo sapiens, UniProt O43316 9-242, F177Y)
T8 sequence: T3 sequence with F169Y, K192R

HOXB9 [14] = target: HOXB9 (Homo sapiens, UniProt P17482 171-250, R186Q)
PAX4 [15] = target: T9, PAX4 (Homo sapiens, UniProt O43316 9-242, R227W)
T9 sequence: T3 sequence with K192R, R219W

HOXA7 [16] = target: HOXA7 (Homo sapiens, UniProt P31268 116-202, W177C)
SIX6 [17] = target: T10, SIX6 (Homo sapiens, UniProt O95475 114-200, L167I)
T10 sequence: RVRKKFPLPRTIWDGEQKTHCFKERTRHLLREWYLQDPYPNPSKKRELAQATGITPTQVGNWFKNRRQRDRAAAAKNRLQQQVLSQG

SIX6 [18] = target: T11, SIX6 (Homo sapiens, UniProt O95475 114-200, L143V)
T11 sequence: T10 sequence with L30V, I54L

SIX6 [19] = target: T12, SIX6 (Homo sapiens, UniProt O95475 114-200, H141N)
T12 sequence: T10 sequence with H28N, I54L

SIX6 [20] = target: T13, SIX6 (Homo sapiens, UniProt O95475 114-200, T165P)
T13 sequence: T10 sequence with T52P, I54L

SIX6 [21] = target: T14, SIX6 (Homo sapiens, UniProt O95475 114-200, L167M)
T14 sequence: T10 sequence with I54M

SIX6 [22] = target: T15, SIX6 (Homo sapiens, UniProt O95475 114-200, L143M)
T15 sequence: T10 sequence with L30M, I54L

SIX6 [23] = target: T16, SIX6 (Homo sapiens, UniProt O95475 114-200, L143I)
T16 sequence: T10 sequence with L30I, I54L

SIX6 [24] = target: T17, SIX6 (Homo sapiens, UniProt O95475 114-200, T165G)
T17 sequence: T10 sequence with T52G, I54L

SIX6 [25] = target: T18, SIX6 (Homo sapiens, UniProt O95475 114-200, T139Q)
T18 sequence: T10 sequence with T26Q, I54L

ALX1 [26] = target: ALX1 (Homo sapiens, UniProt Q15699 118-204, L144V)
SIX6 [27] = target: T19, SIX6 (Homo sapiens, UniProt O95475 114-200, T165A)
T19 sequence: T10 sequence with T52A, I54L

ALX1 [28] = target: ALX1 (Homo sapiens, UniProt Q15699 118-204, L144R)
SIX6 [29] = target: T20, SIX6 (Homo sapiens, UniProt O95475 114-200, L167V)
T20 sequence: T10 sequence with I54V

SIX6 [30] = target: T21, SIX6 (Homo sapiens, UniProt O95475 114-200)
T21 sequence: T10 sequence with I54L

SIX6 [31] = target: T22, SIX6 (Homo sapiens, UniProt O95475 114-200, T165I)
T22 sequence: T10 sequence with T52I, I54L

ALX1 [32] = target: ALX1 (Homo sapiens, UniProt Q15699 118-204)
Chain of ALX1 (Homo sapiens, UniProt Q15699 118-204) (Q15699 118-204): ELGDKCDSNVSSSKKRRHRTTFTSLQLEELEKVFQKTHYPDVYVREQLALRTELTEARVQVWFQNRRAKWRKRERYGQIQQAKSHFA

Chain of HOXB4 (Homo sapiens, UniProt P17483 148-234) (P17483 148-234): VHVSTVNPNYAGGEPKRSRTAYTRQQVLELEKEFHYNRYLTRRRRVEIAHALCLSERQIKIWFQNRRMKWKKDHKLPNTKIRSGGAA
Chain of HOXB4 (Homo sapiens, UniProt P17483 148-234, V174I) (P17483 148-234 V174I): as the sequence (P17483 148-234) above, with V27I counted along it
Chain of HOXA7 (Homo sapiens, UniProt P31268 116-202) (P31268 116-202): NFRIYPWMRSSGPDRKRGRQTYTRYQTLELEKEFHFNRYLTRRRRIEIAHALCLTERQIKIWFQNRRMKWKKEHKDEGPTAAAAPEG
Chain of HOXB9 (Homo sapiens, UniProt P17482 171-250) (P17482 171-250): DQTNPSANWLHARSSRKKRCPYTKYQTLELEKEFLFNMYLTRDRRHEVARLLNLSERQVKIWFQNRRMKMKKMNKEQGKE
Chain of HOXA7 (Homo sapiens, UniProt P31268 116-202, W177C) (P31268 116-202 W177C): as the sequence (P31268 116-202) above, with W62C counted along it
Chain of ALX1 (Homo sapiens, UniProt Q15699 118-204, L144V) (Q15699 118-204 L144V): as the sequence (Q15699 118-204) above, with L27V counted along it
Chain of HOXB9 (Homo sapiens, UniProt P17482 171-250, T197M) (P17482 171-250 T197M): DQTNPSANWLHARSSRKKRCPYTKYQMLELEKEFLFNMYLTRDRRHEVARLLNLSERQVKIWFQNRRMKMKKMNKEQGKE
Chain of HOXB9 (Homo sapiens, UniProt P17482 171-250, R186Q) (P17482 171-250 R186Q): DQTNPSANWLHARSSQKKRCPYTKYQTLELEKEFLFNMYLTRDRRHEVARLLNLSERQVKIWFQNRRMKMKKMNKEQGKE
Chain of ALX1 (Homo sapiens, UniProt Q15699 118-204, L144R) (Q15699 118-204 L144R): as the sequence (Q15699 118-204) above, with L27R counted along it

In the case of GACCAGGC, the binding signal (HOXB4 [1]) is reported as 7.9 upbm affinity estimate (log intensity, higher = more binding, comparable within an allelic series), the binding signal (VENTX [2]) is reported as 8.15 upbm affinity estimate (log intensity, higher = more binding, comparable within an allelic series) and the binding signal (HOXB9 [3]) is reported as 8.29 upbm affinity estimate (log intensity, higher = more binding, comparable within an allelic series). The binding signal (VENTX [4]) was 8.13 upbm affinity estimate (log intensity, higher = more binding, comparable within an allelic series), the binding signal (HOXA7 [5]) was 8.38 upbm affinity estimate (log intensity, higher = more binding, comparable within an allelic series) and the binding signal (PAX4 [6]) was 9.22 upbm affinity estimate (log intensity, higher = more binding, comparable within an allelic series). For the same sequence, the binding signal (VENTX [7]) was 8.13 upbm affinity estimate (log intensity, higher = more binding, comparable within an allelic series), the binding signal (PAX4 [8]) was 9.45 upbm affinity estimate (log intensity, higher = more binding, comparable within an allelic series) and the binding signal (HOXB9 [9]) was 8.23 upbm affinity estimate (log intensity, higher = more binding, comparable within an allelic series). For the same sequence, the binding signal (HOXB4 [10]) was 7.99 upbm affinity estimate (log intensity, higher = more binding, comparable within an allelic series), the binding signal (PAX4 [11]) was 9.45 upbm affinity estimate (log intensity, higher = more binding, comparable within an allelic series) and the binding signal (PAX4 [12]) was 9.26 upbm affinity estimate (log intensity, higher = more binding, comparable within an allelic series). The binding signal (PAX4 [13]) was 9.29 upbm affinity estimate (log intensity, higher = more binding, comparable within an allelic series), the binding signal (HOXB9 [14]) was 8.26 upbm affinity estimate (log intensity, higher = more binding, comparable within an allelic series) and the binding signal (PAX4 [15]) was 9.37 upbm affinity estimate (log intensity, higher = more binding, comparable within an allelic series). For the same sequence, the binding signal (HOXA7 [16]) was 8.39 upbm affinity estimate (log intensity, higher = more binding, comparable within an allelic series).
In the case of GCGCAGCC, the binding signal (HOXB4 [1]) is reported as 7.53 upbm affinity estimate (log intensity, higher = more binding, comparable within an allelic series), the binding signal (SIX6 [17]) is reported as 8.75 upbm affinity estimate (log intensity, higher = more binding, comparable within an allelic series) and the binding signal (SIX6 [18]) is reported as 8.82 upbm affinity estimate (log intensity, higher = more binding, comparable within an allelic series). The binding signal (SIX6 [19]) was 8.75 upbm affinity estimate (log intensity, higher = more binding, comparable within an allelic series), the binding signal (SIX6 [20]) was 8.87 upbm affinity estimate (log intensity, higher = more binding, comparable within an allelic series) and the binding signal (SIX6 [21]) was 8.77 upbm affinity estimate (log intensity, higher = more binding, comparable within an allelic series). The binding signal (SIX6 [22]) was 8.72 upbm affinity estimate (log intensity, higher = more binding, comparable within an allelic series), the binding signal (SIX6 [23]) was 8.74 upbm affinity estimate (log intensity, higher = more binding, comparable within an allelic series) and the binding signal (SIX6 [24]) was 8.7 upbm affinity estimate (log intensity, higher = more binding, comparable within an allelic series). For the same sequence, the binding signal (SIX6 [25]) was 8.82 upbm affinity estimate (log intensity, higher = more binding, comparable within an allelic series), the binding signal (HOXB4 [10]) was 7.57 upbm affinity estimate (log intensity, higher = more binding, comparable within an allelic series) and the binding signal (ALX1 [26]) was 6.42 upbm affinity estimate (log intensity, higher = more binding, comparable within an allelic series). The binding signal (SIX6 [27]) was 8.78 upbm affinity estimate (log intensity, higher = more binding, comparable within an allelic series), the binding signal (ALX1 [28]) was 6.45 upbm affinity estimate (log intensity, higher = more binding, comparable within an allelic series) and the binding signal (SIX6 [29]) was 8.72 upbm affinity estimate (log intensity, higher = more binding, comparable within an allelic series). For the same sequence, the binding signal (SIX6 [30]) was 8.73 upbm affinity estimate (log intensity, higher = more binding, comparable within an allelic series), the binding signal (SIX6 [31]) was 8.7 upbm affinity estimate (log intensity, higher = more binding, comparable within an allelic series) and the binding signal (ALX1 [32]) was 6.41 upbm affinity estimate (log intensity, higher = more binding, comparable within an allelic series).
CGCAGACC was tested, and the binding signal (HOXB4 [1]) was 7.32 upbm affinity estimate (log intensity, higher = more binding, comparable within an allelic series), the binding signal (VENTX [2]) was 8.16 upbm affinity estimate (log intensity, higher = more binding, comparable within an allelic series) and the binding signal (VENTX [4]) was 7.99 upbm affinity estimate (log intensity, higher = more binding, comparable within an allelic series). The binding signal (VENTX [7]) was 8.12 upbm affinity estimate (log intensity, higher = more binding, comparable within an allelic series) and the binding signal (HOXB4 [10]) was 7.36 upbm affinity estimate (log intensity, higher = more binding, comparable within an allelic series).
